Measurements: PubChem BioAssay (NCI)
About 83,000 compounds went through this panel and 20% of them were active in at least one assay; those are over-represented in the sample as a whole.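 Cells were grown in 96-well plates and exposed to the test compound at a single concentration for 48 hours; results are reported as percent growth, with values below 10 considered active.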 Unmarked numbers belong to inactive results. Activity calls are given as the source filed them.

Legend:
Test in all cases: NCI-60 one-dose screen, 48 h (100 = growth as untreated, 0 = no growth, -100 = all killed)
Conditions in all cases: 10 µM unless noted
SK-MEL-2 melanoma = test system: SK-MEL-2 melanoma
EKVX NSCLC = test system: EKVX NSCLC
UO-31 renal = test system: UO-31 renal
TK-10 renal = test system: TK-10 renal
ACHN renal = test system: ACHN renal
CAKI-1 renal = test system: CAKI-1 renal
A498 renal = test system: A498 renal
CCRF-CEM leukemia = test system: CCRF-CEM leukemia
MOLT-4 leukemia = test system: MOLT-4 leukemia
SR leukemia = test system: SR leukemia
RPMI-8226 leukemia = test system: RPMI-8226 leukemia
OVCAR-8 ovarian = test system: OVCAR-8 ovarian
OVCAR-5 ovarian = test system: OVCAR-5 ovarian
OVCAR-4 ovarian = test system: OVCAR-4 ovarian
SK-OV-3 ovarian = test system: SK-OV-3 ovarian
IGROV1 ovarian = test system: IGROV1 ovarian
OVCAR-3 ovarian = test system: OVCAR-3 ovarian
HS 578T breast = test system: HS 578T breast
NCI/ADR-RES ovarian = test system: NCI/ADR-RES ovarian
SN12C renal = test system: SN12C renal

Row | SMILES | growth (SK-MEL-2 melanoma) | growth (EKVX NSCLC) | growth (UO-31 renal) | growth (TK-10 renal) | growth (ACHN renal) | growth (CAKI-1 renal) | growth (A498 renal) | growth (CCRF-CEM leukemia) | growth (MOLT-4 leukemia) | growth (SR leukemia) | growth (RPMI-8226 leukemia) | growth (OVCAR-8 ovarian) | growth (OVCAR-5 ovarian) | growth (OVCAR-4 ovarian) | growth (SK-OV-3 ovarian) | growth (IGROV1 ovarian) | growth (OVCAR-3 ovarian) | growth (HS 578T breast) | growth (NCI/ADR-RES ovarian) | growth (SN12C renal)
1 | CCCCCCCCc1ccc(S(=O)(=O)Nc2ccc(CC)cc2C(=O)O)cc1 | 86.7% | 90.5% | 84.8% | 104% | 96% | 89% | 104% | 77.9% | 91.1% | 96.7% | 71.1% | 95.1% | 117% | 96% | 106% | 97.4% | 113% | 103% | 96% | 
2 | COc1cc(/C=C/C(=O)c2ccccc2)ccc1Oc1nc(Nc2ccc(F)cc2)nc(N(C)C)n1 | -38% (active) | 38.6% | 27.3% | 89.8% | -4.12% (active) |  | 48.8% | 9.17% (active) | 7.1% (active) | 1.38% (active) | -8.57% (active) | 22.1% | 49.1% |  | 79.7% | 48.8% | 39.4% | 36.2% | 11.3% | -5.73% (active)
3 | Cc1cc(=O)oc2cc(OCCCCOc3ccc(/C=C/C(=O)Nc4ccccc4N)cc3)ccc12 | 111% | 60.3% | 23.3% | 112% | 68.2% | 59.8% | 84.1% | 10.9% | 27.8% | 56.4% | 18.7% | 85.2% | 84.8% | 73.1% | 92.1% | 81.7% | 64.9% | 118% | 74.3% | 
4 | O=C(COc1ccc(NC(=O)Nc2ccc(Cl)cc2)cc1)N/N=C/c1ccccc1 | -84.3% (active) | -58.5% (active) | -14% (active) | -77.9% (active) | -77.4% (active) | -89.6% (active) | -94.3% (active) | -13.7% (active) | 9.72% (active) | 6.18% (active) | -23.5% (active) | -49% (active) | -9.58% (active) | -51.9% (active) | -60.2% (active) | -57.3% (active) | -76.9% (active) | -36.9% (active) | -10.9% (active) | 
5 | CC(C)CSc1nc(NCCc2c[nH]c3ccccc23)c(C#N)c(-c2ccccc2)n1 | 75.6% | 39.7% | 72.2% | 110% | 69.3% | 50.8% | 67.9% | 30.2% | 30.7% | -10.2% (active) | 35.8% | 76.9% | 85.6% | 77.2% | 86.7% | 104% | 93.5% | 48.2% | 53.5% | 
6 | CC(=O)OC[C@@]1(C)C2CC[C@]3(C)C(CC=C4C5CC(C)(C)CC[C@]5(C(=O)Nc5ccc(F)cc5)CC[C@]43C)[C@@]2(C)C[C@@H](OC(C)=O)[C@@H]1OC(C)=O (some centres undefined) | 32.6% | 28.1% | 38.6% | 56.5% | 38.6% | 44.9% | 63.1% | 29.8% | 35% | 27.8% | 13.5% | 36.4% | 78.7% | 30.3% | 45.1% | 51.9% | 42% | 85.3% | 40.6% | 
7 | N#Cc1c(NCc2ccccc2)n[nH]c1Nc1ccccc1 | 20.7% | 52.8% | 38.5% | 75.5% | 38.1% |  | 79% | 18.3% |  |  | 37.3% | 61.1% | 84.4% | 52.9% | 68% | 89.6% | 66.8% | 84.6% | 59.9% | 50.8%
8 | O=C1N/C(=N\c2nccs2)S/C1=C\C=C/c1ccccc1 | 37.7% | 27.5% | 25.5% | 34.5% | 23.5% |  | 57.2% |  |  |  | 39.4% |  | 61.8% | 44.5% | 77.7% | 30.3% | 50.7% | 85.2% | 37.4% | 39.2%
9 | O=c1[nH]c2ccccc2cc1CSc1nccc(-c2ccc3ccccc3c2)n1 | 84.5% | 49.4% | 78.6% | 83% | 95.8% | 56.6% | 114% | 33.1% | 21.9% | 20.6% | 52.1% | 79.6% | 93.7% | 80.3% | 84.3% | 89.9% | 102% | 71% | 41.7% | 
10 | O=c1[nH]n(C(=S)N/N=C/c2ccccc2Cl)c(=O)c2ccccc12 | -33% (active) | -35.4% (active) | 15.6% | 25.8% | 5.27% (active) |  | 38.7% | -11.2% (active) | -1.75% (active) | -13.8% (active) | -1.71% (active) | 4.91% (active) | 9.48% (active) | 33% | 23.4% | 7.53% (active) | 24% |  | -9.23% (active) | 7.3% (active)
11 | Nc1cccc(SCc2cc3ccccc3[nH]c2=O)c1 | 56.4% | 43.4% | 39.1% | 64.3% | 17.6% | 34.2% | 69.7% | 33% | 36.1% | 36.5% | 33.1% | 56.7% | 63.6% | 44.1% | 80% | 72.9% | 65.2% | 78.2% | 67.8% | 
12 | Cc1ccc(C(=O)CSc2nc3ccc(F)cc3c(=O)n2-c2ccc(Cl)cc2)cc1 | 99.1% | 51.1% | 56.4% | 83.7% | 33.3% | 10.1% | 55.7% | 75.8% | 82.4% | 93.9% | 93.9% | 37.8% | 76.2% | 31% | 46% | 82.7% | 82.4% | -18.9% (active) | 28.3% | 
13 | Cc1cc(N=C2NC(=O)CS2)n[nH]1 | 98.7% | 72.7% | 79.3% | 108% | 102% |  | 124% |  |  |  | 144% | 106% | 99.6% | 123% | 121% | 99.8% | 105% | 102% | 111% | 101%
14 | Cc1sc(C(NC(=O)OCCn2c([N+](=O)[O-])cnc2C)C(F)(F)Cl)nc1-c1ccc(OC(F)(F)F)cc1 (centres undefined) | -90.7% (active) | -98% (active) | -95.5% (active) | -91.7% (active) | -98.5% (active) | -76.6% (active) | -89.7% (active) | -17.4% (active) | 2.22% (active) | 5.16% (active) | 2.36% (active) | -65.9% (active) | -96% (active) | -37.7% (active) | -84.8% (active) | -80.6% (active) | -59.6% (active) | -31.1% (active) | -78.6% (active) | 
15 | Cc1ccc(C(SCCNCc2cc(N(C)C)ccn2)(c2ccccc2)c2ccccc2)cc1 | -36.3% (active) | -24.8% (active) | 8.42% (active) | -4.26% (active) | 3.79% (active) | -10.4% (active) | -43.8% (active) | -3.65% (active) | 8% (active) | -45.1% (active) | -54.6% (active) | -52.5% (active) | -19.9% (active) | 11.4% | -10.5% (active) | 6.28% (active) | -46.7% (active) | -45.7% (active) | -56.8% (active) | 
